Source: PubChem BioAssay (NCATS)
Where “and” joins values, the source holds several entries; their conditions need not be identical. Equal values may be shown once. Inconclusive results are not listed. Entries that show only a call come without a potency. Calls of active or inactive are those of the source. Unless noted, calls follow the shape of the dose curve; as a rule, active = well fitted curve in the direction sought with a large enough effect; inconclusive = small, poorly fitted or top-dose-only effect, or another doubt; inactive = no such curve, though single readings can be large; an effect the other way counts as inactive or inconclusive.

Key:
[1] = Cell Viability - NIH 3T3 (AID 541); details: NIH 3T3 cell viability, qHTS; activity change, negative = cytotoxicity: at 92.2 µM (top of the series); also: nearly all actives have a fitted effect of over 25% in size
Method in brief: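 Luminescent ATP signal (CellTiter-Glo) served as the viability read-out after NIH 3T3 cells were exposed to compounds over a concentration range for 40 hr at 37 °C. Hill-equation modelling of concentration-response data gave AC50.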

[2] = Cell Viability - H-4-II-E (AID 543); also: nearly all actives have a fitted effect of over 35% in size
Method in brief: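 Luminescent ATP signal (CellTiter-Glo) served as the viability read-out, with cytotoxicity seen as a concentration-dependent ATP drop. Cells were treated for 40 hours in complete medium. AC50 values derive from Hill-equation modelling.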

[3] = Cell Viability - LYMP2-001 (AID 921); also: nearly all actives have a fitted effect of over 70% in size
Method in brief: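 qHTS, 1536-well; lymphoblastoid cells, 24 hr compound, 37 C; ATP by CellTiter-Glo, 30 min RT; luminescence; Hill-fit AC50.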

[4] = Cell Viability - LYMP2-005 (AID 967)
Method in brief: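 qHTS viability screen in LYMP2-005 cells: 24 h at 37 C with compound, ATP luminescence via CellTiter-Glo, AC50 from Hill curves.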

[5] = Cell Viability - LYMP2-020 (AID 986); also: nearly all actives have a fitted effect of over 55% in size
Method in brief: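 Luminescent ATP signal (CellTiter-Glo, 30 min at room temperature) is the read-out after 24 h compound treatment of lymphoblastoid cells at 37 C. AC50 values come from Hill-equation fits across concentrations.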

[6] = biological target: Estrogen receptor (Homo sapiens) (UniProt P03372); experiment: qHTS assay for small molecule antagonists of estrogen receptor alpha signaling (AID 588513; active = well fitted curve in the direction sought with a large enough effect in the signal ratio, with a control signal flat, not every such curve was filed as active; the % refers to the signal ratio)
Estrogen receptor (Homo sapiens), sequence (P03372 whole entry, looked up): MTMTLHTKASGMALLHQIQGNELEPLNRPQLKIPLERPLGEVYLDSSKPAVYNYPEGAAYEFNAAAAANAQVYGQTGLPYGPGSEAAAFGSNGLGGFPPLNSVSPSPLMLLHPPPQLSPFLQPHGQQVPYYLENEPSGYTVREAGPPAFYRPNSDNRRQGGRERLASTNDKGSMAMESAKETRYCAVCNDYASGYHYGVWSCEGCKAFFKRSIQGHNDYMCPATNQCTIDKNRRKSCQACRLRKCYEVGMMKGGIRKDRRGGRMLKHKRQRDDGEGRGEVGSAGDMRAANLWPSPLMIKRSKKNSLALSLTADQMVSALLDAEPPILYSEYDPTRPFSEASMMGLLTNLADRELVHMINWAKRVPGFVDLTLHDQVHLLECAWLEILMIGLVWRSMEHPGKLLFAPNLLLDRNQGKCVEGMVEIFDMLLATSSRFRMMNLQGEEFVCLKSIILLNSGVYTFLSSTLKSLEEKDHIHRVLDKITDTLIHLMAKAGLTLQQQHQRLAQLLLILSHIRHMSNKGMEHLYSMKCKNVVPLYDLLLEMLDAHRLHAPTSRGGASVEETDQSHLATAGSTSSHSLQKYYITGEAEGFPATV
Method in brief: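 Cells were plated at 5000/well and incubated 4 h at 37 C. Compounds were added as 1:2 dilution series, duplicates. 17-beta-estradiol (0.5nM final) was added for 18 h before CCF4 detection.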

[7] = biological target: Glucocorticoid receptor (Homo sapiens) (UniProt P04150); experiment: qHTS assay for small molecule agonists of glucocorticoid receptor signaling (AID 588532; active = well fitted curve in the direction sought with a large enough effect in the signal ratio, with a control signal flat; the % refers to the signal ratio); details: HeLa MMTV-bla, beta-lactamase ratio, agonist, 18 h; stronger effect = higher value; percent of dexamethasone control, DMSO zero
Glucocorticoid receptor (Homo sapiens), sequence (P04150 whole entry, looked up): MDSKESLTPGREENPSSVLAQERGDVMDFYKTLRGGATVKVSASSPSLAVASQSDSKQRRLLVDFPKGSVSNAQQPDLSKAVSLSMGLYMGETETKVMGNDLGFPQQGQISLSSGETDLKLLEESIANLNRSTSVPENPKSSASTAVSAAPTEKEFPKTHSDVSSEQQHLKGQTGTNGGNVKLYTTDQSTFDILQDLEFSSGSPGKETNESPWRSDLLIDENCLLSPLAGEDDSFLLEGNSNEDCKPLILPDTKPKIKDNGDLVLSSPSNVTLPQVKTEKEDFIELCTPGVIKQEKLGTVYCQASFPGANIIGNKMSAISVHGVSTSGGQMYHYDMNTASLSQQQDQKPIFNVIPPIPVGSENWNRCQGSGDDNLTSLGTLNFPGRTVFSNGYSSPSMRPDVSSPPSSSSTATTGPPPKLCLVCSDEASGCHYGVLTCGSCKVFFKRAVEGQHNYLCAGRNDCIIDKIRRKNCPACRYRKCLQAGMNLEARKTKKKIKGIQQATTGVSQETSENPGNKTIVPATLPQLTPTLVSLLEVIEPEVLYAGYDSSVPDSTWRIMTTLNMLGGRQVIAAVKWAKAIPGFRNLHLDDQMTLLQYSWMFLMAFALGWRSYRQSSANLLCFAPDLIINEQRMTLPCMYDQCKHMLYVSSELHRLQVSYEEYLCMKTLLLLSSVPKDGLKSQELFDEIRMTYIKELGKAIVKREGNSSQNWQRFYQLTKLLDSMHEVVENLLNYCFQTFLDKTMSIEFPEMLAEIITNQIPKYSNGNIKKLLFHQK
Method in brief: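 Using MMTV-bla HeLa cells in medium with 1% stripped FBS and 25 mM HEPES, compounds were titrated and incubated overnight-length (18 h). Beta-lactamase cleavage of CCF4 was quantified by dual-emission fluorescence.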

[8] = biological target: Glucocorticoid receptor (Homo sapiens) (UniProt P04150); experiment: qHTS assay for small molecule antagonists of glucocorticoid receptor signaling (AID 588533; active = well fitted inhibition curve with a large enough effect in the signal ratio, with a control signal flat, not every such curve was filed as active; the % refers to the signal ratio;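 also: cells stimulated with 2 nM dexamethasone as agonist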)
Method in brief: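 Antagonist-mode qHTS: compound titrations added to GRE-bla HeLa cells, then dexamethasone 2 nM final; 18 h, 37 C. CCF4 FRET fluorescence normalized to dexamethasone and DMSO; IC50 from Hill fit.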

[9] = biological target: Peroxisome proliferator-activated receptor delta (Homo sapiens) (UniProt Q03181); experiment: qHTS assay for small molecule agonists of peroxisome proliferator-activated receptor delta signaling (AID 588534; calls by dose curve)
Peroxisome proliferator-activated receptor delta (Homo sapiens), sequence (Q03181 whole entry, looked up): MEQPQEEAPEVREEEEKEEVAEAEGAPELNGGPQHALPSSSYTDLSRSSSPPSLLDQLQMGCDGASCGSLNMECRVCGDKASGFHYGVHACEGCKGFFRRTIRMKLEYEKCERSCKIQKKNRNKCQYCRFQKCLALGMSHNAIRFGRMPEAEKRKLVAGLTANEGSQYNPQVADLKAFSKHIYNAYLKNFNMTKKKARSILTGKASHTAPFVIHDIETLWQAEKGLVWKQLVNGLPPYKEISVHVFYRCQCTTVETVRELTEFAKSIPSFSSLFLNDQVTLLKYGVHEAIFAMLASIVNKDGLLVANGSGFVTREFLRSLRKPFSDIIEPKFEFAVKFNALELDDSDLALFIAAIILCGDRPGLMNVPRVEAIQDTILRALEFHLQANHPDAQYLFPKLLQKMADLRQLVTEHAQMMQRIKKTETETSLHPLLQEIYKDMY
Method in brief: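 Fluorescence from CCF4 substrate cleavage by beta-lactamase reporter, read 2 hrs at RT, measured agonist activity. Compounds were tested with 18 hrs exposure at 37 C. Concentration-response data fitted to Hill equation.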

[10] = qHTS assay for small molecule antagonists of peroxisome proliferator-activated receptor delta signaling (AID 588535; active = well fitted inhibition curve with a large enough effect in the signal ratio, with a control signal flat, not every such curve was filed as active; the % refers to the signal ratio;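 as to max response: cells co-treated with a PPAR-delta agonist as stimulator during compound exposure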); details: HEK293T PPARd-UAS-bla, beta-lactamase FRET ratio, 18 h; 460 nm channel
Method in brief: (§1)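 HEK293T PPAR-delta-UAS-bla cells, 4000/well, 2% charcoal/dextran FBS; 5 h 37 C; cpd titration; 18 h 37 C; CCF4 2 h RT; FI 460/530 nm; Hill fit → IC50, efficacy.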

[11] = biological target: Peroxisome proliferator-activated receptor delta (Homo sapiens) (UniProt Q03181); experiment: as above
Method in brief: as §1

[12] = biological target: Vitamin D3 receptor (Homo sapiens) (UniProt P11473); experiment: qHTS assay for small molecule agonists of vitamin D receptor signaling (AID 588543; calls by dose curve)
Vitamin D3 receptor (Homo sapiens), sequence (P11473 whole entry, looked up): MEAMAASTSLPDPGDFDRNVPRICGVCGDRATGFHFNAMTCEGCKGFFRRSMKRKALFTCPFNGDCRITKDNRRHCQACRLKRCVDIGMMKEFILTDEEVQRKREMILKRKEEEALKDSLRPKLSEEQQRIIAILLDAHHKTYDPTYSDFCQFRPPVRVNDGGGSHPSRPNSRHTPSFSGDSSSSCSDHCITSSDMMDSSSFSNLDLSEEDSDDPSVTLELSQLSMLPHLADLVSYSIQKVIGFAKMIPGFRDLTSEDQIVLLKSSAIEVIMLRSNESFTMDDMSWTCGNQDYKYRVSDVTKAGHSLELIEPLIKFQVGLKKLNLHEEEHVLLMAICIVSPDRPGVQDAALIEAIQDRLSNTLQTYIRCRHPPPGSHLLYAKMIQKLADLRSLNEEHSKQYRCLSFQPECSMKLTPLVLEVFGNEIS
Method in brief: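 qHTS in agonist mode: compound titrations stimulate a VDR-driven β-lactamase reporter in HEK293T cells over 16 h at 37 °C. Response normalized to 50 nM 1α,25-dihydroxyvitamin D3 = 100%, DMSO = 0%; Hill fitting gives EC50 and maximal response.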

[13] = biological target: Thyroid hormone receptor beta (Homo sapiens) (UniProt P10828); experiment: qHTS assay for small molecule agonists of thyroid hormone receptor beta signaling (AID 588545; calls by dose curve)
Thyroid hormone receptor beta (Homo sapiens), sequence (P10828 whole entry, looked up): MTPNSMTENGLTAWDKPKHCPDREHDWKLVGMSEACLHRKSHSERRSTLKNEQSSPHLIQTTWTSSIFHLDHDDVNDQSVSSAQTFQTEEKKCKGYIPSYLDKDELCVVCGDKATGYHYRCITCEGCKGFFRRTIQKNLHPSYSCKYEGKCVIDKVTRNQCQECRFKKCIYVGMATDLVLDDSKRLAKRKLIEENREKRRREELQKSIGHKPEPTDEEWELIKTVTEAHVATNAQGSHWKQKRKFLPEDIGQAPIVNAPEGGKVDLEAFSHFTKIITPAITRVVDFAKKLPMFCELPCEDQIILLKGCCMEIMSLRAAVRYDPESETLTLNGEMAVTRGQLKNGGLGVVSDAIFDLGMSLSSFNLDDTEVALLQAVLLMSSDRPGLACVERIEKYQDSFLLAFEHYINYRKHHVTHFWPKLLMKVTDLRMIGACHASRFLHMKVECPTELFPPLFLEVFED
Method in brief: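 Agonist-mode beta-lactamase reporter assay, HEK 293 cells, 2% charcoal/dextran FBS; cells plated 4 hrs, compound 18 hrs at 37 C, CCF4 2 hrs RT. Normalized to 10 nM T3 (100%) and DMSO (0%); Hill fit gives EC50, efficacy.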

[14] = qHTS assay for environmental chemicals that activate the Aryl hydrocarbon Receptor (AhR) signaling pathway (AID 651777); details: 1A2-DRE human hepatoma cells, luciferase, 24 h; activation: stronger effect = higher value; also: nearly all actives have a fitted effect of over 15% in size
Method in brief: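 Reporter gene assay: hepatoma cells with DRE/CYP1A2-luciferase, 24 hr compound incubation at 37 C, 5% CO2, luminescence after One-Glo (30 min, RT).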

[15] = Cell Viability - LYMP2-010 (AID 981); also: nearly all actives have a fitted effect of over 55% in size
Method in brief: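 Luminescent ATP signal (CellTiter-Glo) served as the viability read-out. Cells of the human lymphoblastoid line were treated with compound over a concentration range for 24 hours at 37 C, and AC50 values came from Hill-equation modeling.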

[16] = qHTS assay for small molecule agonists of the antioxidant response element (ARE) signaling pathway (AID 651741; active = well fitted activation curve with a large enough effect in the signal ratio; the % refers to the signal ratio; also: potency is read from the fitted curve at half-maximal effect)
Method in brief: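 Quantitative HTS in HepG2 cells stably expressing an ARE-beta-lactamase reporter; 16 h compound exposure at 37 C, followed by 2 h room-temperature incubation with LiveBLAzer B/G FRET substrate and fluorescence measurement.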

[17] = qHTS assay for small molecule activators of the p53 signaling pathway (AID 651743; active = well fitted activation curve with a large enough effect in the signal ratio, not every such curve was filed as active; the % refers to the signal ratio); details: HCT-116 p53RE-bla, beta-lactamase FRET ratio, 16 h; activation: stronger effect = higher value
Method in brief: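 Read-out is fluorescence intensity from the LiveBLAzer B/G FRET substrate, added for 2 hours at room temperature after HCT-116 p53RE-bla cells had been incubated with compounds for 16 hours at 37 C.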

[18] = biological target: Bile acid receptor (Homo sapiens) (UniProt Q96RI1); experiment: qHTS assay for small molecule agonists of farnesoid X receptor signaling (AID 588527; calls by dose curve); details: HEK293T FXR-UAS-bla, beta-lactamase ratio, 16 h; stronger effect = higher value
Bile acid receptor (Homo sapiens), sequence (Q96RI1 whole entry, looked up): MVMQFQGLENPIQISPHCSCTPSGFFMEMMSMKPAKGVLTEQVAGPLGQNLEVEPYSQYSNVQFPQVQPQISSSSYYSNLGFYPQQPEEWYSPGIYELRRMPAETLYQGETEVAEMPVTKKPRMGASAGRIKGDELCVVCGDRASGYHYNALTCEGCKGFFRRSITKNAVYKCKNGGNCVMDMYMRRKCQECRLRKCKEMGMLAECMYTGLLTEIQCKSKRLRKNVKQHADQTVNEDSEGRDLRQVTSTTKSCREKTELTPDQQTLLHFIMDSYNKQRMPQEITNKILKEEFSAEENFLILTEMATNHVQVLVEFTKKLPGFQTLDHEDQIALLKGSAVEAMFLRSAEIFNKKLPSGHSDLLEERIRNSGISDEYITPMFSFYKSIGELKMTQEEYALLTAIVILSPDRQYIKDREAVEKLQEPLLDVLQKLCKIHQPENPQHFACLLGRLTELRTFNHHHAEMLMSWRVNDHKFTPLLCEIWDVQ
Method in brief: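 FXR-UAS-bla HEK293T cells (10% dialyzed FBS) preincubated 5-7 h at 37 C, then compounds at up to 92 uM for 16 h at 37 C. CCF4 beta-lactamase read-out after 2 h RT. Normalized to chenodeoxycholic acid (100 uM) and DMSO; Hill fit gave EC50 and efficacy.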

[19] = qHTS assay for small molecule activators of the nuclear factor-kappa B (NF-kB) signaling pathway (AID 651749; active = well fitted activation curve with a large enough effect in the signal ratio; the % refers to the signal ratio); details: NF-kB-bla ME-180 cells, beta-lactamase FRET ratio, 16 h; stronger effect = higher value
Method in brief: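 Readout: beta-lactamase reporter driven by an NF-kB response element, detected fluorescently as loss of FRET. Cells were the ME-180 line, treated 16 hr at 37C with pin-transferred compound.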

[20] = biological target: Peroxisome proliferator-activated receptor gamma (Homo sapiens) (UniProt P37231); experiment: qHTS assay for small molecule antagonists of peroxisome proliferator-activated receptor gamma signaling (AID 588537; active = well fitted inhibition curve with a large enough effect in the signal ratio, with a control signal flat, not every such curve was filed as active; the % refers to the signal ratio;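 also: reporter cells co-stimulated with 50 nM rosiglitazone agonist during compound treatment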)
Peroxisome proliferator-activated receptor gamma (Homo sapiens), sequence (P37231 whole entry, looked up): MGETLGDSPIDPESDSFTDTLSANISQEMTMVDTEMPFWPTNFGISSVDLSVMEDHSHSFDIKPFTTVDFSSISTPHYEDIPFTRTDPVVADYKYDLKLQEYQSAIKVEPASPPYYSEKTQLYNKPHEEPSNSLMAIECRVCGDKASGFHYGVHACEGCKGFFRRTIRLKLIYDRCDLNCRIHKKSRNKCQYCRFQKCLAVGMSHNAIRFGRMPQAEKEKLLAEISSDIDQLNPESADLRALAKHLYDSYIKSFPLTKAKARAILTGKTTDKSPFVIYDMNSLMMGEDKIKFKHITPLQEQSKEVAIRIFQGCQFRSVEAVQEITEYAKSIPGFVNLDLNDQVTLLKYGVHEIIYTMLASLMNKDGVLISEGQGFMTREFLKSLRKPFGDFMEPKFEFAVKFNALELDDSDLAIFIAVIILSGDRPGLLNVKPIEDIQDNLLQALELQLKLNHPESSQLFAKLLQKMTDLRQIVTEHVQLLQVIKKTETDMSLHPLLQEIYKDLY
Method in brief: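 Antagonist mode, beta-lactamase reporter in HEK293; charcoal/dextran FBS 1%; 3000 cells/well, 37 C 6-6.5 h; cpd titration + rosiglitazone 50 nM final, 16 h 37 C; CCF4, 2 h RT; 460/530 nm; Hill fit → IC50, efficacy.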

Structure (SMILES) | Potency [1] | Potency [2] | Potency [3] | Potency [4] | Potency [5] | Potency [6] | activation [7] | outcome [8] | outcome [9] | max response [10] | outcome [11] | outcome [12] | Potency [13] | activation [14] | Potency [15] | Potency [16] | activation [17] | activation [18] | activation [19] | Potency [20]
Clc1ccccc1 | inactive | inactive | inactive | inactive | inactive | inactive | -4.89% (inactive) | inactive | inactive | -34.6% | inactive | inactive | inactive | -0.0364% (inactive) |  |  |  |  |  | 
Nc1ccc(-c2ccc(N)cc2)cc1 | inactive |  | inactive |  | inactive | inactive | -6.73% (inactive) | inactive |  |  |  | inactive |  | 11.6% (inactive) | inactive | inactive | -1.06% (inactive) |  |  | 
CN(C)C(=O)Nc1ccc(Cl)cc1 |  | inactive | inactive | inactive | inactive |  |  | inactive | inactive | -2.77% and 22.5% | inactive | inactive | inactive | 1.83% (inactive) and 5.75% (inactive) | inactive | inactive | -1.85% (inactive) and -2.71% (inactive) | 0.657% (inactive) and 0.9% (inactive) | 2.75% (inactive) and -0.215% (inactive) | 
Cc1cc(-c2ccc(N)c(C)c2)ccc1N | inactive |  | inactive | inactive |  | inactive |  |  |  |  |  |  | inactive |  | inactive | 12.2 µM (active) and 6.86 µM (active) | -1.87% (inactive) and -0.84% (inactive) and 2.36% (inactive) |  |  | inactive
OCCOCCO |  | inactive | inactive |  | inactive | inactive | -0.687% (inactive) | inactive | inactive | 5.13% | inactive | inactive | inactive | -0.842% (inactive) | inactive |  |  | -2.87% (inactive) |  | inactive
Cc1ccc(N)c(C)c1 | inactive | inactive | inactive | inactive | inactive |  | -0.661% (inactive) | inactive |  | 14.7% | inactive | inactive | inactive |  | inactive |  |  | 3.12% (inactive) |  | inactive
Nc1cccc(Cl)c1 | inactive | inactive | inactive |  | inactive | inactive |  |  | inactive | 30.4% | inactive | inactive |  | -0.221% (inactive) |  | inactive | -1.95% (inactive) | -2.3% (inactive) | -1.07% (inactive) | 
CCCCOC(=O)c1ccccc1N | inactive |  | inactive | inactive | inactive |  |  | inactive | inactive | -36.1% | inactive | inactive |  | 0.138% (inactive) | inactive |  |  | 0.511% (inactive) | -0.998% (inactive) | 
Clc1ccc(C(Cl)(Cl)Cl)cc1Cl |  | inactive |  | inactive | inactive | inactive |  | inactive | inactive |  |  | inactive |  | -0.831% (inactive) | inactive |  | 0.791% (inactive) |  | -1.35% (inactive) | 
Cc1ccc(N=C=O)cc1N=C=O | inactive | inactive | inactive |  | inactive |  | 4.9% (inactive) and -2.62% (inactive) | inactive |  |  |  | inactive | inactive |  | inactive | inactive | -2.11% (inactive) and -1.5% (inactive) |  | 0.173% (inactive) and 0.839% (inactive) | inactive
ClCCOCOCCCl | inactive | inactive |  |  | inactive |  | -0.285% (inactive) | inactive |  |  |  | inactive |  | 0.193% (inactive) |  |  | -4.18% (inactive) | 0.794% (inactive) | -0.753% (inactive) | inactive
ClCc1ccccc1 |  | inactive |  | inactive |  | inactive |  |  | inactive | -22.1% | inactive | inactive |  |  |  | inactive | -2.55% (inactive) |  | -0.661% (inactive) | 
C=CC(=O)OCC(C)C | inactive | inactive | inactive | inactive | inactive | inactive | -2.2% (inactive) | inactive | inactive | -6.69% | inactive | inactive | inactive | 0.0769% (inactive) |  | inactive | -0.853% (inactive) |  | 0.0391% (inactive) | inactive
Clc1cccc(Cl)c1 | inactive |  | inactive |  |  |  | -3.34% (inactive) | inactive | inactive | 20.6% | inactive | inactive |  |  | inactive |  |  |  | -1.17% (inactive) | 
S=c1[nH]c2ccccc2[nH]1 | inactive |  | inactive | inactive |  |  | -3.9% (inactive) | inactive |  |  |  |  | inactive | 1.98% (inactive) | inactive |  |  |  |  | inactive
CC(C)(Cl)[N+](=O)[O-] | inactive | inactive |  | inactive | inactive |  | -3.18% (inactive) |  | inactive |  |  | inactive | inactive | -0.364% (inactive) | inactive | inactive |  | 0.224% (inactive) | -0.598% (inactive) | inactive
C=C(Cl)CCl | inactive |  | inactive | inactive | inactive | inactive | -2.96% (inactive) | inactive | inactive | 15.9% | inactive | inactive | inactive |  | inactive | inactive | -0.495% (inactive) |  | 0.174% (inactive) | 
ClC(Cl)c1ccccc1 |  | inactive | inactive | inactive | inactive | inactive | -0.105% (inactive) | inactive | inactive | 17.7% | inactive | inactive | inactive |  | inactive | inactive |  |  | -0.312% (inactive) | 
